A selection: hits, their analogues and other compounds. The true share with any hit is near 2.9%.
Nrf2 ARE act – activators of Nrf2 (ARE) signaling. AREc32 ARE-luciferase reporter (MCF7-derived line), luminescence, 24 h. Potency, µM (doses to about 46.1 µM), for inactives: at the highest dose activation, usual class: activators. 410,000 compounds, 0.31% hits. AID 624171; further: % of control where 0% means no effect; nearly all actives have a fitted effect of over 65% in size
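AREc32_Fluc, 1000 cells/well, OPTI-MEM + 5% FBS, o/n 37 deg C 5% CO2; 23 nL cpd by pin tool, 24 hr; Steady-Glo 30 min RT, luminescence.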
Nrf2 block – blocks Nrf2 signaling. A549 ARE-Fluc reporter, luciferase luminescence, 18-24 h. Potency, µM (top dose mostly 46 µM), without a hit: top-dose activity change, negative = inhibition, actives largely listed as inhibitors. 360,000 compounds, 2.1% hits; further: on the % scale 0 is the no-effect control and ±100 the full control effect; nearly all actives have a fitted effect of over 60% in size
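Cells were seeded and rested 2 h, then exposed to compounds for 18-24 h. CellTiter-Fluor was read first as a viability measure. BugLite was added 15 min before the final luminescent read of ARE-luciferase activity in A549 cells.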
A549 tox-1 – kills or reduces viability of A549 cells in Nrf2 counter-screen; A549 ARE-Fluc cells, CellTiter-Fluor viability, 18-24 h; Potency, µM (top dose mostly 46 µM), for the others: top-dose activity change, negative = cytotoxicity, actives largely listed as inhibitors; 390,000 compounds, 0.16% hits; AID 504648; further: on the % scale 0 is the no-effect control and ±100 the full control effect
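A549 ARE-Fluc cells in 5% FBS OPTI-MEM, 5000 cells/well, rested 2 h then exposed to compounds in concentration-response for 18-24 h at 37 °C. Viability by CellTiter-Fluor fluorescence (Ex 405/Em 525) after 30 min; luciferase luminescence (BugLite, 15 min, RT) read afterwards.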
ATXN2 expr inh – ATXN2 expression inhibition. AID 1745845. Potency, µM (highest dose often 57 µM), for inactives: top-dose activity change, negative = inhibition, most hits filed as inhibitors. 360,000 compounds, 0.72% hits. HEK-293 ATXN2-luciferase reporter, luminescence, 24 h; further: on the % scale 0 is the no-effect control and ±100 the full control effect; nearly all actives have a fitted effect of over 55% in size
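qHTS (up to 57 uM final) was run with 24 h compound exposure of reporter cells at 37 °C. Each well was multiplexed: SteadyGlo luminescence measured ATXN2-luciferase expression after a fluorogenic Gly-Phe-AFC viability readout (25 uM final).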
S2 tox – viability counter-screen for ATXN expression inhibitors. S2 cells (HEK-293 line with an ATXN2-luciferase reporter) viability, CellTiter-Fluor protease fluorescence, 24 h. Potency, µM (titrated, usually from 56.7 µM), actives largely listed as cytotoxic. 400,000 compounds, 0.49% hits; further: nearly all actives have a fitted effect of over 40% in size
FLuc counter 3 – counter-screen for Nrf2 inhibitors: firefly luciferase enzyme inhibition; Potency, µM (highest dose often 57.5 µM), for inactives: top-dose activity change, negative = inhibition, usual class: inhibitors; 1,400 compounds, 4% hits; purified firefly luciferase, luminescence inhibition; shares compounds with Nrf2 block; further: on the % scale 0 is the no-effect control and ±100 the full control effect; nearly all actives have a fitted effect of over 65% in size
Target sequence (P08659 whole entry, looked up): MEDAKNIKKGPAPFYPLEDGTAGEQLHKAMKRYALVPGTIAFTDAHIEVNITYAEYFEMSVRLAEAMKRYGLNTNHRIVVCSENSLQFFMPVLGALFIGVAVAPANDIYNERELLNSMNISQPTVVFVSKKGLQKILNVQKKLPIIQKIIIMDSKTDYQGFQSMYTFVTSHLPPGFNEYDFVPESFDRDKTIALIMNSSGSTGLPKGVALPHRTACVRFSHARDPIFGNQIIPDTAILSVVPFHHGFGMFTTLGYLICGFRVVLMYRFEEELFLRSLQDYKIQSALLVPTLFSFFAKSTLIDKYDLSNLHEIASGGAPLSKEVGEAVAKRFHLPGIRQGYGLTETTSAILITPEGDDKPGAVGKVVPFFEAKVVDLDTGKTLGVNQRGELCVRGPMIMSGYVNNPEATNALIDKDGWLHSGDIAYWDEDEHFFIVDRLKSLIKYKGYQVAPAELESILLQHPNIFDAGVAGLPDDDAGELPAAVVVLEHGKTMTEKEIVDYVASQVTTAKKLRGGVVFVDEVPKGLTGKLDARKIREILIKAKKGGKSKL
A549 tox-2 – A549 cytotoxicity, Nrf2 inhibitor counterscreen; shares compounds with Nrf2 block; A549 ARE-Fluc cells, cytotoxicity counterscreen; Potency, µM (titrated, usually from 46.1 µM), for inactives: at the highest dose activity change, negative = cytotoxicity, hits mostly inhibitors; 1,400 compounds, 2% hits; AID 720523;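 further: cells exposed to compounds for 18 to 24 hours; on the % scale 0 is the no-effect control and ±100 the full control effect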
Nrf2 ARE inh – confirmation of Nrf2 inhibitors in A549 ARE reporter cells; A549 ARE-firefly luciferase reporter, luminescence; AID 720524; 1,400 compounds, 74% hits; shares compounds with Nrf2 block; Potency, µM (titrated, usually from 46.1 µM), without a hit: top-dose activity change, negative = inhibition, usual class: inhibitors; further: on the % scale 0 is the no-effect control and ±100 the full control effect; nearly all actives have a fitted effect of over 65% in size
Starred values were filed as active, the others as inactive; i = inactive; ? = inconclusive; nt = not tested or not shown; ! = not active in a repeat. The call rests on the fitted dose curve; in most records, active means well fitted curve in the direction sought with a large enough effect; inconclusive means small, poorly fitted or top-dose-only effect, or another doubt; inactive means no such curve, though single readings can be large; an effect the other way counts as inactive or inconclusive. Potency means the concentration at half of the fitted maximal effect.

SMILES	Nrf2 ARE act	Nrf2 block	A549 tox-1	ATXN2 expr inh	S2 tox	FLuc counter 3	A549 tox-2	Nrf2 ARE inh
CC(C)(C)c1cc(NC(=O)c2cccnc2)no1	0%	nt	-2%	44%	i	nt	nt	nt
CCN(CC)CCNC(=O)c1ccc(NC(=O)c2cn(-c3ccccc3)nc2-c2cccs2)cc1	11%	-4%	15%	?	nt	nt	nt	nt
CCOC(=O)N1CCC(Nc2cc(C)nc3c(-c4ccccc4OC)c(C)nn23)CC1	3%	9.2µM*	24%	?	i	-1%	-25%	12µM*
COc1ccc(CN(C)C(=O)c2cccc(NC(=O)CC3SC(N4CCCCC4)=NC3=O)c2)c(OC)c1 (stereo not drawn)	-1%	8.2µM*	-26%	20µM*	?	-19%	-16%	6.5µM*
COc1ccc(C(=O)NC(=S)NNC(=O)c2cnccn2)cc1	0%	?	?	?	i	?	-27%	5.8µM*
O=C(Nc1ccc(N2CCOCC2)cc1)c1cnccn1	-2%	?	-7%	2.5µM*	i	nt	nt	nt
CCOC(=O)CCC(NC(=O)CCCCCCCC(=O)NC(CCC(=O)OCC)C(=O)OCC)C(=O)OCC (stereo not drawn)	0%	9%	2%	8%	i	nt	nt	nt
Cc1cccc(S(=O)(=O)Nc2nc3ccccc3nc2NCc2ccco2)c1	27%	?	4%	8%	i	nt	nt	nt
COc1cccc(C2CC(c3cccs3)=NN2C(=O)CSc2nc3c(cnn3-c3ccc(F)cc3)c(=O)[nH]2)c1OC (stereo not drawn)	-1%	?	-24%	7%	i	nt	nt	nt
CC(NC(=O)c1cccc(S(=O)(=O)N2CCN(Cc3ccccc3)CC2)c1)c1ccccc1Cl (stereo not drawn)	0%	?	2%	-13%	i	nt	nt	nt
COc1cccc(CN(C)C(=O)c2cccc(S(=O)(=O)NCc3ccccc3)c2)c1OC	2%	7.3µM*	-11%	-16%	i	0%	-3%	-3%
CC(C)(C)c1cc(C(=O)Nc2cccnc2)cc(C(=O)Nc2cccnc2)c1	0%	9.2µM*	-20%	-13%	i	-5%	-5%	?
COc1ccccc1-[n+]1c(C)cc(/C=C2\Sc3ccccc3N2C)cc1C	-2%	4.1µM*	?	nt	?	0.54µM*	?	0.26µM*
COc1nnc(OC)c2ccccc12	0%	-17%	10%	-4%	i	nt	nt	nt
O=C1COc2cc(S(=O)(=O)CCC(=O)N3CCN(c4ccccc4F)CC3)c(Cl)cc2N1	-1%	-14%	3%	0%	i	nt	nt	nt
CC1(C(=O)NS(=O)(=O)c2ccc(F)cc2F)CCN1C(=O)c1ccco1 (stereo not drawn)	0%	nt	nt	4%	i	nt	nt	nt
COCCn1c(=O)[nH]c2cc(C(=O)N3CCN(c4ccc(Cl)cc4)CC3)ccc2c1=O	0%	5.8µM*!	-23%	-28%	?	1%	-11%	?
COc1ccc(-c2n[nH]nc2C2=CC(=O)CC(C)(C)C2)cc1	0%	nt	nt	-4%	i	nt	nt	nt
CC(=O)OCC(=O)C1(O)CCC2C3CCC4=CC(=O)C=CC4(C)C3(F)C(O)CC21C (stereo not drawn)	0%	0.01µM*	-5%	-1%	?	1%	-2%	0.013µM*
C[C@H]1O[C@@H](O[C@H]2[C@@H](O)C[C@H](O[C@H]3[C@@H](O)C[C@H](O[C@H]4CC[C@@]5(C)[C@H](CC[C@@H]6[C@@H]5C[C@@H](O)[C@]5(C)[C@@H](C7=CC(=O)OC7)CC[C@]65O)C4)O[C@@H]3C)O[C@@H]2C)C[C@H](O)[C@@H]1O	-3%	0.13µM*	?	0.32µM*	?	2%	?	0.058µM*
O=C(Nc1cccnc1)c1cccc(S(=O)(=O)N2CCc3ccccc32)c1	3%	?	-3%	-15%	i	nt	nt	nt
CSc1nnc(-c2ccccc2)o1	0%	2%	7%	17%	i	nt	nt	nt
O=C(Nc1ccc(-c2csc(Nc3ccccc3)n2)cc1)c1cccc(C(F)(F)F)c1	9%	9.2µM*	-6%	?	?	-15%	-25%	15µM*
COc1ccc(CCn2c(=S)[nH]c(=O)c3c(C)cc(C)nc32)cc1OC	nt	-1%	16%	nt	nt	nt	nt	nt
